Key:
[1] = biological target: Protein kinase C gamma type (Homo sapiens) (UniProt P05129); details: at 1 µM;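 further: each value is an averaged percent inhibition of the enzyme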
[2] = biological target: T1, Protein kinase C iota type (Homo sapiens) (UniProt P41743); details: at 0.1 µM
T1 sequence (whole entry): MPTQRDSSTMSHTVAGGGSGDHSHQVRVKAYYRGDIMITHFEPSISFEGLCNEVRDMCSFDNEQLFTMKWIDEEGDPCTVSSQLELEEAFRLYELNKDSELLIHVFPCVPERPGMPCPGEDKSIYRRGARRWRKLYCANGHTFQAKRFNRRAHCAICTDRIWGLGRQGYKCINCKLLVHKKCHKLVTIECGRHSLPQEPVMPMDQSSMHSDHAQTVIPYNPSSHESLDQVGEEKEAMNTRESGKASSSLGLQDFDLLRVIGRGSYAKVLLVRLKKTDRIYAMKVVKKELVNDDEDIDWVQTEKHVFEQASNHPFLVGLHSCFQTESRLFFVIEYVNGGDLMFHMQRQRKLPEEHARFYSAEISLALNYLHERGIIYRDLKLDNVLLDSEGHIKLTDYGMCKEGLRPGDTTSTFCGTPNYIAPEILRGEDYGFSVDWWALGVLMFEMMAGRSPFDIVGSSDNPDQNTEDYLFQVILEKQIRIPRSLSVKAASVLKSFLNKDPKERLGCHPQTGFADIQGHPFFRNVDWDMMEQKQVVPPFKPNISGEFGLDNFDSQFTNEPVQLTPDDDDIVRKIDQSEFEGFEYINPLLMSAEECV

[3] = biological target: T1, Protein kinase C iota type (Homo sapiens); details: at 1 µM
[4] = biological target: Protein kinase C theta type (Homo sapiens) (UniProt Q04759); details: at 0.1 µM
[5] = biological target: Protein kinase C theta type (Homo sapiens) (UniProt Q04759); details: at 1 µM
[6] = biological target: Protein kinase C beta type (Homo sapiens) (UniProt P05771); details: at 0.1 µM
[7] = biological target: Protein kinase C beta type (Homo sapiens) (UniProt P05771); details: at 1 µM
[8] = biological target: T2, Serine/threonine-protein kinase D1 (Homo sapiens) (UniProt Q15139); details: at 0.1 µM
T2 sequence (whole entry): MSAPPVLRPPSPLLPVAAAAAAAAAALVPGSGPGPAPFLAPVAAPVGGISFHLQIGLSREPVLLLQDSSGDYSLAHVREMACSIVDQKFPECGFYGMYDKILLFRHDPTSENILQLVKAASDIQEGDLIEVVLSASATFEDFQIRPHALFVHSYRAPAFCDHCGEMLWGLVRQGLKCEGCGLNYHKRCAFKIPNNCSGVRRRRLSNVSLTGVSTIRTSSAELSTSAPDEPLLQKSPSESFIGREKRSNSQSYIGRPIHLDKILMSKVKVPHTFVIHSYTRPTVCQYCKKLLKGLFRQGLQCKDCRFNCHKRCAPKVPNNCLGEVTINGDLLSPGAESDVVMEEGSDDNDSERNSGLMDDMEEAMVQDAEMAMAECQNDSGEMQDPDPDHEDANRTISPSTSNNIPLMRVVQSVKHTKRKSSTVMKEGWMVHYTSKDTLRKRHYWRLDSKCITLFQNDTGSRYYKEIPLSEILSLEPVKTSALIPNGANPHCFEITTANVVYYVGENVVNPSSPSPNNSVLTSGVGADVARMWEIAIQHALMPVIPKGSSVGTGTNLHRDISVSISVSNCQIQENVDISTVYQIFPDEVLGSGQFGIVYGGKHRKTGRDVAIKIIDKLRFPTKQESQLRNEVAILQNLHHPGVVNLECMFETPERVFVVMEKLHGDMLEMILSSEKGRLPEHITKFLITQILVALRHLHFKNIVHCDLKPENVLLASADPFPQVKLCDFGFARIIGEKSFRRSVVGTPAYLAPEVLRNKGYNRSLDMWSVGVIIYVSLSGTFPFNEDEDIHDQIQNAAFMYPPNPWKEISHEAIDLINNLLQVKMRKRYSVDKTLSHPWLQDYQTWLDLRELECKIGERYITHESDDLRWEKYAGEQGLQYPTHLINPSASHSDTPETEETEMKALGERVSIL

[9] = biological target: T2, Serine/threonine-protein kinase D1 (Homo sapiens); details: at 1 µM
[10] = biological target: T3, Serine/threonine-protein kinase D2 (Homo sapiens) (UniProt Q9BZL6); details: at 0.1 µM
T3 sequence (whole entry): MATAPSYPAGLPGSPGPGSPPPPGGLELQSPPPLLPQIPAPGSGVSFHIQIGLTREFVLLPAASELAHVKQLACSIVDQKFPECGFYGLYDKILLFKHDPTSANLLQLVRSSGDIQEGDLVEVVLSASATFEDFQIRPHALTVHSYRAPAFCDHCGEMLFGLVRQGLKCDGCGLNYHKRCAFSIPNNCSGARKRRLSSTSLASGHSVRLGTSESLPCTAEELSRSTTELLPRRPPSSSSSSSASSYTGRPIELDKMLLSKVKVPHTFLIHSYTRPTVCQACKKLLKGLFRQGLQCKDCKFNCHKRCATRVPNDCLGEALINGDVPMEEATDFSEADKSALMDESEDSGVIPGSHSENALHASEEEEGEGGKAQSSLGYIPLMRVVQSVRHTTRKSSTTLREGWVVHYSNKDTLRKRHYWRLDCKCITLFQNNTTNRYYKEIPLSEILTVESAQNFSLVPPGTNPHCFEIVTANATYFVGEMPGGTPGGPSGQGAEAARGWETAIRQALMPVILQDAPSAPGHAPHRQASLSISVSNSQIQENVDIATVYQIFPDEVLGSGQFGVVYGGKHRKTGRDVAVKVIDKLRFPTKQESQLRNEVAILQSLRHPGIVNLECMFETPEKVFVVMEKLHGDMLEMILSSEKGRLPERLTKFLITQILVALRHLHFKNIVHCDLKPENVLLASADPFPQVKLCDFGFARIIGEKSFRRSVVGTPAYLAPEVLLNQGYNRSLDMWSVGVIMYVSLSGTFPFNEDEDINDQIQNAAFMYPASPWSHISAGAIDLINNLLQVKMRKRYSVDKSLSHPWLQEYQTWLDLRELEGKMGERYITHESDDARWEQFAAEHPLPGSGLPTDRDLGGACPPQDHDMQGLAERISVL

[11] = biological target: T3, Serine/threonine-protein kinase D2 (Homo sapiens); details: at 1 µM
[12] = biological target: T4, Serine/threonine-protein kinase D3 (Homo sapiens) (UniProt O94806); details: at 0.1 µM
T4 sequence (whole entry): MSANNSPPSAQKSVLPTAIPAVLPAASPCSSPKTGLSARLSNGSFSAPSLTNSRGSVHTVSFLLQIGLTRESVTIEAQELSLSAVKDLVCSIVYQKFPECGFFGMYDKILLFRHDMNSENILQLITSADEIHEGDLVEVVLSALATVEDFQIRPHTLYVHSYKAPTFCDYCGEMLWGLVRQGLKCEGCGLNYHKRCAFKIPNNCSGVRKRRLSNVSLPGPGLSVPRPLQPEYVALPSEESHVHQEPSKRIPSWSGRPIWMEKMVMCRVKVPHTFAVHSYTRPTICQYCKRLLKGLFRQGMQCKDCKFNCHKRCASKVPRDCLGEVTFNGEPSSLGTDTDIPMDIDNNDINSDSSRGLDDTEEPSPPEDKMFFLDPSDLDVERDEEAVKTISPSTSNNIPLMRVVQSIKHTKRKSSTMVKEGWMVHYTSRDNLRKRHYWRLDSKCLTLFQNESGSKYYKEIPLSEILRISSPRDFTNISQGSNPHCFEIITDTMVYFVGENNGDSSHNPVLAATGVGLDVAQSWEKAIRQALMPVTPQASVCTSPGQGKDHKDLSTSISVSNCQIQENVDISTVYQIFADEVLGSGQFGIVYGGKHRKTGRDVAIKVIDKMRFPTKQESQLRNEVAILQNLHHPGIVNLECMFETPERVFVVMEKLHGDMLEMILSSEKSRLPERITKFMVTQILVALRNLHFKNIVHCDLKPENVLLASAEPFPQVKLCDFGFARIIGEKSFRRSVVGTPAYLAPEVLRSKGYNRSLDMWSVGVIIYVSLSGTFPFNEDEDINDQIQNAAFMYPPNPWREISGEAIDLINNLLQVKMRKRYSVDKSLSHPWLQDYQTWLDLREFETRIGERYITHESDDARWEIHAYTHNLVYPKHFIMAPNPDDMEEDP

[13] = biological target: T4, Serine/threonine-protein kinase D3 (Homo sapiens); details: at 1 µM
[14] = biological target: T5, cGMP-dependent protein kinase 1 (Homo sapiens) (UniProt Q13976); details: at 0.1 µM
T5 sequence (whole entry): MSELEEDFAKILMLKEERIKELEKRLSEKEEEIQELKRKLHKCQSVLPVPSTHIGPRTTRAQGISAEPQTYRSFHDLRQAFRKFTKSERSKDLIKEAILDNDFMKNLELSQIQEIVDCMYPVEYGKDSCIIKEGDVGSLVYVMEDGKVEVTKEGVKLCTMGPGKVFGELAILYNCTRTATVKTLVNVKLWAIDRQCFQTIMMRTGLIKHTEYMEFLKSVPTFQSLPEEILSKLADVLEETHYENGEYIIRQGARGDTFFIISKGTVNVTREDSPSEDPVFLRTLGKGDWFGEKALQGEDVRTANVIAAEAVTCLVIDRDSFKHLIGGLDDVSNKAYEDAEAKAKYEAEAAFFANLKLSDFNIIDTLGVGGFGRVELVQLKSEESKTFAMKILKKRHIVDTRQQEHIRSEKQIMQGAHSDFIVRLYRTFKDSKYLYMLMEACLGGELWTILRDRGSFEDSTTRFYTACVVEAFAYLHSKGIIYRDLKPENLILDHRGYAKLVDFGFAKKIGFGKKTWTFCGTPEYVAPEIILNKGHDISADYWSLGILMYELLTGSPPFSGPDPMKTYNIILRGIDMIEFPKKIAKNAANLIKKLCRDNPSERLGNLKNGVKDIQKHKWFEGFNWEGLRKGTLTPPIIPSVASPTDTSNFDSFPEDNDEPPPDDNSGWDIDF

[15] = biological target: T5, cGMP-dependent protein kinase 1 (Homo sapiens); details: at 1 µM
[16] = biological target: T6, cGMP-dependent protein kinase 2 (Homo sapiens) (UniProt Q13237); details: at 0.1 µM
T6 sequence (whole entry): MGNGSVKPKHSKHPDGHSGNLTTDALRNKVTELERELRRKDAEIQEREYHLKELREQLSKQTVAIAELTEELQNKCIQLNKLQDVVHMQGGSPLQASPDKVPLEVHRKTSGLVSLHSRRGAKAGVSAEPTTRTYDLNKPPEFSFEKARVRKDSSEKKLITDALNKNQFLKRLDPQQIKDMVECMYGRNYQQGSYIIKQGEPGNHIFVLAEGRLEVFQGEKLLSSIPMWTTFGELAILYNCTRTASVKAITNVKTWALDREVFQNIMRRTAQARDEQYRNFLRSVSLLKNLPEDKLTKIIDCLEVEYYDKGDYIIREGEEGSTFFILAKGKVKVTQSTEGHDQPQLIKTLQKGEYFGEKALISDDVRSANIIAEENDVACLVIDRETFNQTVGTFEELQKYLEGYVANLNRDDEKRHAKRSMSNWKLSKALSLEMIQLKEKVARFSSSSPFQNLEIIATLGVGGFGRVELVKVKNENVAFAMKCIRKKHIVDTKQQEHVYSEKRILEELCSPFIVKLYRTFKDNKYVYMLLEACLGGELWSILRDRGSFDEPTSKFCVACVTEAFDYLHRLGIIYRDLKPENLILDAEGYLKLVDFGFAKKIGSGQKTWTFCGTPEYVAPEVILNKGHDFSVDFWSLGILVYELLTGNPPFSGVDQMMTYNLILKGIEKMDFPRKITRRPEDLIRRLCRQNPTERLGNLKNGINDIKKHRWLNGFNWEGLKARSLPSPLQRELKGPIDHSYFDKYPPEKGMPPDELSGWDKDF

[17] = biological target: T6, cGMP-dependent protein kinase 2 (Homo sapiens); details: at 1 µM
[18] = biological target: T7, cAMP-dependent protein kinase catalytic subunit PRKX (Homo sapiens) (UniProt P51817); details: at 0.1 µM
T7 sequence (whole entry): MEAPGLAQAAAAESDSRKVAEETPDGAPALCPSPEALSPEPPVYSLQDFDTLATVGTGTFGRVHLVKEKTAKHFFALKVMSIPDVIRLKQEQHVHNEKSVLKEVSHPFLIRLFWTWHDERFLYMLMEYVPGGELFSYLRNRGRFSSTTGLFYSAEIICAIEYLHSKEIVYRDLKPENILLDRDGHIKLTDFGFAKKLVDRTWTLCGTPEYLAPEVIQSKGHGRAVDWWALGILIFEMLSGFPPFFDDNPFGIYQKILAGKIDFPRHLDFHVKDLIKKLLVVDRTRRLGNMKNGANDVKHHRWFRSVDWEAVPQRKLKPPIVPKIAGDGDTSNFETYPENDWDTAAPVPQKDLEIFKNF

[19] = biological target: T7, cAMP-dependent protein kinase catalytic subunit PRKX (Homo sapiens); details: at 1 µM
[20] = biological target: Rho-associated protein kinase 1 (Homo sapiens) (UniProt Q13464); details: at 0.1 µM;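 further: values are mean percent inhibition of ROCK1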
Sequence of Rho-associated protein kinase 1 (Homo sapiens) (Q13464 2-1354 limits assumed): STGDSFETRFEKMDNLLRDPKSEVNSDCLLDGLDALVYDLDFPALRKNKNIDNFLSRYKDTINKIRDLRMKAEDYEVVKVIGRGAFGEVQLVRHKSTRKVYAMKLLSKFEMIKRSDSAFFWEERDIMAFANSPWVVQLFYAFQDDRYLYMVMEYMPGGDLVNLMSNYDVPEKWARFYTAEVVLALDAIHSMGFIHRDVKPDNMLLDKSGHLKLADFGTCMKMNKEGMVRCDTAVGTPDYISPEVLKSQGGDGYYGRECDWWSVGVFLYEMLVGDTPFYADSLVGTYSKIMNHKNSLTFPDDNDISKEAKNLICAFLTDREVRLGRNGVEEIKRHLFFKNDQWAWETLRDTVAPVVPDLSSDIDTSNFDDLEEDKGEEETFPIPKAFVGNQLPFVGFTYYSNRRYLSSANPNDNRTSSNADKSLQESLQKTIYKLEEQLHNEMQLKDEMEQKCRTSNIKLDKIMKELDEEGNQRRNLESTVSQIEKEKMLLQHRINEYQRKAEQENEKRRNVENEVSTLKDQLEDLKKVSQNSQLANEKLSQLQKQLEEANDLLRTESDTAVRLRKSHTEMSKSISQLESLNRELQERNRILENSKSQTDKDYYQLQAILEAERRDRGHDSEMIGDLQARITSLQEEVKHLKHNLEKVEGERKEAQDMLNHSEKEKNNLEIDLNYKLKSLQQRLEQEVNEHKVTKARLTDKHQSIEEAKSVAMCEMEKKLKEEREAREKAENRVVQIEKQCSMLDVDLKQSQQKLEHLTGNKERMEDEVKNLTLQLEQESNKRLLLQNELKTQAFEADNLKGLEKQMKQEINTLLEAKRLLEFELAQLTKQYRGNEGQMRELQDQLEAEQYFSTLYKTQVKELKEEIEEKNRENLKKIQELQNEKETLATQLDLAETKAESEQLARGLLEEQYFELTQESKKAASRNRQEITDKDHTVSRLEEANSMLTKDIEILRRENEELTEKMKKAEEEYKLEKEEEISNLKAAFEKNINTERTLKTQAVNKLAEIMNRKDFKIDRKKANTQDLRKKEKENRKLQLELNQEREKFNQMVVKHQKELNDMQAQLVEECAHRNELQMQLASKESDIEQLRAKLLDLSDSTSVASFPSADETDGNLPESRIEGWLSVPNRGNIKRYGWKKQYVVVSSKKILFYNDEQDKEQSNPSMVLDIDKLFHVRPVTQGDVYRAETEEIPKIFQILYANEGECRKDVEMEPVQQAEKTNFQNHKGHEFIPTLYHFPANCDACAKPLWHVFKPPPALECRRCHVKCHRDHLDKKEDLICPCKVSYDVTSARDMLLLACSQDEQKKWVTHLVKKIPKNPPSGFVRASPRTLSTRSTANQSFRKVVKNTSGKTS

Sequence of Protein kinase C beta type (Homo sapiens) (P05771 2-671 limits assumed): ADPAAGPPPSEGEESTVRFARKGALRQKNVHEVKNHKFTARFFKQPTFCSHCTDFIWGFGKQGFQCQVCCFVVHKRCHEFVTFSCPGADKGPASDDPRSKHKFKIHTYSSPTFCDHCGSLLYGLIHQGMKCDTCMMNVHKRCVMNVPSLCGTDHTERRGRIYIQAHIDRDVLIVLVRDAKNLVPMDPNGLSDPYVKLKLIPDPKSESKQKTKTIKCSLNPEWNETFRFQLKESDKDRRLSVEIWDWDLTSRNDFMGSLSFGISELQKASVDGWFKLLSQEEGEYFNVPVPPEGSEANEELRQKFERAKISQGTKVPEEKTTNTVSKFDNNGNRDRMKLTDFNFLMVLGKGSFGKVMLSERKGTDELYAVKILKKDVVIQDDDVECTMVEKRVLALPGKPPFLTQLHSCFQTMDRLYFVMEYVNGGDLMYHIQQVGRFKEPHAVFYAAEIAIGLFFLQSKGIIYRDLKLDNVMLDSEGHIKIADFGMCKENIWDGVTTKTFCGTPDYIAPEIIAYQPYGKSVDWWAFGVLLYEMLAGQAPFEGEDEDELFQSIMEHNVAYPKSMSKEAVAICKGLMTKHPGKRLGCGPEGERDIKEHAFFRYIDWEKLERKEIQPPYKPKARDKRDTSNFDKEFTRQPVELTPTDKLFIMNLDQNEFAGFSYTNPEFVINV
Sequence of Protein kinase C theta type (Homo sapiens) (Q04759 whole entry, looked up): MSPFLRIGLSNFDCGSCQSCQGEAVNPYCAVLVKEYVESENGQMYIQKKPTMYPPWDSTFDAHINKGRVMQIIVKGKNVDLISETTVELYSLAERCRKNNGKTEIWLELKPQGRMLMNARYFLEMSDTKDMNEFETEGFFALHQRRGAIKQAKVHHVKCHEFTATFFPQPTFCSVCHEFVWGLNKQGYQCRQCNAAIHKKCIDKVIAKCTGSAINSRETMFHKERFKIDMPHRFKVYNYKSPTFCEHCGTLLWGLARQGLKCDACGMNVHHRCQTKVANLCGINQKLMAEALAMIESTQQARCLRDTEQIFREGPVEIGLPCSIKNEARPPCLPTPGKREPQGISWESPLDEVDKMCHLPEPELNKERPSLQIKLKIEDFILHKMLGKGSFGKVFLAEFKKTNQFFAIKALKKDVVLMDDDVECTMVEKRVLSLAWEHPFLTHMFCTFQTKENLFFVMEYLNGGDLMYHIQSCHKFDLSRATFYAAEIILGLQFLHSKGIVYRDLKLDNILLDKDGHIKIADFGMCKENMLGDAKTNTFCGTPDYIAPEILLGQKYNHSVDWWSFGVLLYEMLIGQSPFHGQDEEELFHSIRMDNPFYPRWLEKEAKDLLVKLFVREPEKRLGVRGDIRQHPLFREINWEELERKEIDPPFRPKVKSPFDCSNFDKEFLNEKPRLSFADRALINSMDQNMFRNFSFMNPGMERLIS

CNC(=O)c1cncc(/C=C/c2c(C)cccc2C)c1
inhibition [1]: 0.78% | inhibition [2]: -1.41% | inhibition [3]: -1.56% | inhibition [4]: -0.68% | inhibition [5]: 0.76% | inhibition [6]: -0.12% | inhibition [7]: 1.01% | inhibition [8]: -2.84% | inhibition [9]: -2.47% | inhibition [10]: -2.56% | inhibition [11]: -2.22% | inhibition [12]: -2.33% | inhibition [13]: -3.04% | inhibition [14]: -0.33% | inhibition [15]: 4.28% | inhibition [16]: 0.8% | inhibition [17]: 1.58% | inhibition [18]: 0.26% | inhibition [19]: 0.53% | inhibition [20]: -0.35%

COc1cc(Nc2ncc(-c3ccccc3)o2)cc(OC)c1OC
inhibition [1]: 1.46% | inhibition [2]: 0.32% | inhibition [3]: 0.77% | inhibition [4]: -0.7% | inhibition [5]: -0.9% | inhibition [6]: 0.3% | inhibition [7]: 2.2% | inhibition [8]: -0.66% | inhibition [9]: -1.47% | inhibition [10]: -0.6% | inhibition [11]: -0.05% | inhibition [12]: -1.81% | inhibition [13]: -1.6% | inhibition [14]: 1.84% | inhibition [15]: 1.3% | inhibition [16]: -0.12% | inhibition [17]: 1.47% | inhibition [18]: 0.22% | inhibition [19]: 0.75% | inhibition [20]: 0.49%

From ChEMBL document CHEMBL1961873, “Compounds: GSK PKIS; Assays: Nanosyn kinase panel” (2012)
